PubChem BioAssay AID1159580 (chemical genetic matrix, 2015)
Screen size: about 5,500 compounds; about 2,000 (36%) were called active. Another 18% or so got no clear call; they are omitted. Cut-off read from the data, not from the text of the source: active = normalized growth mostly below about 0.91 (no sharp cut-off); inconclusive = no clear call, values can overlap the other calls; inactive = mostly above about 0.92. Some of the results follow.

Assay: chemical genetic growth profiling, strain panel (AID 1159580);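 note: tested at 20 µM; growth read once vehicle control cultures reached saturation at 30 °C; 1 = growth at the plate median or of vehicle wells; lower values mean less growth of the strain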
Settings: growth OD

Measured: normalized growth

CC1C(=O)OC2C1CCC1(C)C=CC(=O)C3(C)OC213 (stereo unspecified)
inactive: S. cerevisiae deletion strains, locus YAL013W, strain DEP1, hits give low values 0.968 | S. cerevisiae deletion strains, locus YBR021W, strain FUR4, hits give low values 1.01 | S. cerevisiae deletion strains, locus YBR229C, strain ROT2, hits give low values 1.01 | S. cerevisiae deletion strains, locus YCL029C, strain bik1, hits give low values 1.01 | S. cerevisiae deletion strains, locus YDL035C, strain GPR1, hits give low values 1.02 | S. cerevisiae deletion strains, locus YDL074C, strain BRE1, hits give low values 0.974 | S. cerevisiae deletion strains, locus YDL101C, strain DUN1, hits give low values 1 | S. cerevisiae deletion strains, locus YDL134C, strain PPH21, hits give low values 0.999 | S. cerevisiae deletion strains, locus YDL185W, strain tfp1, hits give low values 1.01 | S. cerevisiae deletion strains, locus YDL192W, strain arf1, hits give low values 0.999 | S. cerevisiae deletion strains, locus YDR101C, strain arx1, hits give low values 0.989 | S. cerevisiae deletion strains, locus YDR150W, strain NUM1, hits give low values 1 | S. cerevisiae deletion strains, locus YDR162C, strain NBP2, hits give low values 0.985 | S. cerevisiae deletion strains, locus YDR318W, strain mcm21, hits give low values 1.01 | S. cerevisiae deletion strains, locus YDR388W, hits give low values 1 | S. cerevisiae deletion strains, locus YDR502C, strain sam2, hits give low values 0.985 | S. cerevisiae deletion strains, locus YEL061C, strain CIN8, hits give low values 1.02 | S. cerevisiae deletion strains, locus YER110C, hits give low values 1.01 | S. cerevisiae deletion strains, locus YER155C, strain BEM2, hits give low values 1 | S. cerevisiae deletion strains, locus YER167W, strain BCK2, hits give low values 1.02 | S. cerevisiae deletion strains, locus YGL078C, strain dbp3, hits give low values 1 | S. cerevisiae deletion strains, locus YGL086W, strain mad1, hits give low values 1.01 | S. cerevisiae deletion strains, locus YGL248W, strain PDE1, hits give low values 1.01 | S. cerevisiae deletion strains, locus YGR078C, strain PAC10, hits give low values 0.989 | S. cerevisiae deletion strains, locus YGR135W, strain pre9, hits give low values 0.976 | S. cerevisiae deletion strains, locus YGR229C, strain SMI1, hits give low values 0.999 | S. cerevisiae deletion strains, locus YGR252W, strain gcn5, hits give low values 1.01 | S. cerevisiae deletion strains, locus YHR030C, strain SLT2, hits give low values 1.01 | S. cerevisiae deletion strains, locus YHR079C, strain IRE1 (second series), hits give low values 1.02 | S. cerevisiae deletion strains, locus YHR094C, strain hxt1, hits give low values 0.999 | S. cerevisiae deletion strains, locus YHR129C, strain ARP1, hits give low values 1.02 | S. cerevisiae deletion strains, locus YHR200W, strain rpn10, hits give low values 1 | S. cerevisiae deletion strains, locus YIL066C, strain RNR3, hits give low values 0.999 | S. cerevisiae deletion strains, locus YIL073C, strain SPO22, hits give low values 1.09 | S. cerevisiae deletion strains, locus YIL125W, strain kgd1, hits give low values 1.01 | S. cerevisiae deletion strains, locus YIR030C, strain dcg1, hits give low values 1 | S. cerevisiae deletion strains, locus YJL095W, strain BCK1, hits give low values 0.988 | S. cerevisiae deletion strains, locus YJL134W, strain LCB3, hits give low values 1.01 | S. cerevisiae deletion strains, locus YJL168C, strain set2, hits give low values 1.01 | S. cerevisiae deletion strains, locus YJL187C, strain SWE1 (second series), hits give low values 1.01 | S. cerevisiae deletion strains, locus YJR043C, strain POL32, hits give low values 1.06 | S. cerevisiae deletion strains, locus YJR075W, strain HOC1, hits give low values 1 | S. cerevisiae deletion strains, locus YKL009W, strain mrt4, hits give low values 1.02 | S. cerevisiae deletion strains, locus YKL068W, hits give low values 1 | S. cerevisiae deletion strains, locus YKL085W, strain MDH1 (second series), hits give low values 1.04 | S. cerevisiae deletion strains, locus YKL085W, strain MDH1, hits give low values 1.04 | S. cerevisiae deletion strains, locus YKL190W, strain CNB1, hits give low values 1.01 | S. cerevisiae deletion strains, locus YKR001C, strain vps1, hits give low values 1 | S. cerevisiae deletion strains, locus YLR039C, strain RIC1, hits give low values 1.01 | S. cerevisiae deletion strains, locus YLR058C, strain SHM2, hits give low values 1.01 | S. cerevisiae deletion strains, locus YLR102C, strain apc9, hits give low values 1.01 | S. cerevisiae deletion strains, locus YLR262C, strain YPT6, hits give low values 0.996 | S. cerevisiae deletion strains, locus YLR268W, strain sec22, hits give low values 0.959 | S. cerevisiae deletion strains, locus YLR330W, strain CHS5, hits give low values 1.01 | S. cerevisiae deletion strains, locus YLR342W, strain FKS1 (second series), hits give low values 1.06 | S. cerevisiae deletion strains, locus YLR371W, strain rom2, hits give low values 1.01 | S. cerevisiae deletion strains, locus YLR418C, strain cdc73, hits give low values 0.963 | S. cerevisiae deletion strains, locus YML016C, strain PPZ1, hits give low values 1 | S. cerevisiae deletion strains, locus YML032C, strain rad52, hits give low values 1.01 | S. cerevisiae deletion strains, locus YML124C, strain tub3, hits give low values 1 | S. cerevisiae deletion strains, locus YMR078C, strain ctf18, hits give low values 1 | S. cerevisiae deletion strains, locus YMR223W, strain ubp8, hits give low values 1.01 | S. cerevisiae deletion strains, locus YMR263W, strain SAP30, hits give low values 0.982 | S. cerevisiae deletion strains, locus YMR307W, strain GAS1, hits give low values 1.02 | S. cerevisiae deletion strains, locus YNL067W, strain RPL9B, hits give low values 0.97 | S. cerevisiae deletion strains, locus YNL128W, strain TEP1, hits give low values 1 | S. cerevisiae deletion strains, locus YNL153C, strain GIM3, hits give low values 0.989 | S. cerevisiae deletion strains, locus YNL233W, strain BNI4, hits give low values 1.01 | S. cerevisiae deletion strains, locus YNL250W, strain rad50, hits give low values 0.999 | S. cerevisiae deletion strains, locus YNL271C, strain bni1, hits give low values 1.01 | S. cerevisiae deletion strains, locus YNL298W, strain CLA4, hits give low values 0.99 | S. cerevisiae deletion strains, locus YNL307C, strain MCK1, hits give low values 1.02 | S. cerevisiae deletion strains, locus YNL322C, strain KRE1, hits give low values 1 | S. cerevisiae deletion strains, locus YNR052C, strain pop2, hits give low values 1.02 | S. cerevisiae deletion strains, locus YOL006C, strain TOP1, hits give low values 0.926 | S. cerevisiae deletion strains, locus YOL012C, strain htz1 1.83 | S. cerevisiae deletion strains, locus YOL147C, strain pex11, hits give low values 1.01 | S. cerevisiae deletion strains, locus YOR061W, strain CKA2, hits give low values 1.01 | S. cerevisiae deletion strains, locus YOR069W, strain VPS5, hits give low values 1.01 | S. cerevisiae deletion strains, locus YOR136W, strain idh2, hits give low values 1.01 | S. cerevisiae deletion strains, locus YOR144C, strain elg1, hits give low values 0.997 | S. cerevisiae deletion strains, locus YOR184W, strain ser1, hits give low values 1.01 | S. cerevisiae deletion strains, locus YOR316C, strain cot1, hits give low values 1.01 | S. cerevisiae deletion strains, locus YPL055C, strain LGE1, hits give low values 0.974 | S. cerevisiae deletion strains, locus YPL241C, strain CIN2, hits give low values 1.01 | S. cerevisiae deletion strains, locus YPR119W, strain clb2, hits give low values 0.996 | S. cerevisiae deletion strains, locus YPR141C, strain kar3, hits give low values 0.998 | S. cerevisiae deletion strains, locus YPR163C, strain tif3, hits give low values 1.01 | S. cerevisiae deletion strains, locus YPR167C, strain met16, hits give low values 1 | S. cerevisiae deletion strains, strain wtn01, hits give low values 0.996 | S. cerevisiae strains, strain wild type, hits give low values 1.01
